Hit rate of the full screen: of about 2,000 compounds, about 110 (5.5%) showed an effect of 50% or more. The full list was thinned out, with strong results kept by preference.

The record followed here is ChEMBL document CHEMBL5606460, “ASAP - DENV-2 NS2B-NS3 protease fluorescence single point” (2024).

The test has as its target Genome polyprotein (dengue virus type 2) (UniProt P29990).
Where [1] appears, read: Thailand/16681/1984, Concentration 25.0 uM, Number of replicates 1.0.

On to `CNC(=O)[C@H]1CCCN1S(=O)(=O)c1ccc(Oc2ccccc2Cl)cc1`, for which the inhibition (Thailand/16681/1984, Concentration 49.5 uM, Number of replicates 2.0, Standard deviation 0.43290983719310167 %) is -4.62%; the inhibition (Thailand/16681/1984, Concentration 99.01 uM, Number of replicates 2.0, Standard deviation 1.120416310773355 %) is -4.38%; the inhibition (Thailand/16681/1984, Concentration 198.0 uM, Number of replicates 2.0, Standard deviation 0.24124704358981106 %) is -3.59%.
For the molecule `COC1CN(C(=O)c2cc(Cl)ccc2NS(=O)(=O)c2ccc(Oc3ccccc3Cl)cc2)C1`, the inhibition reads like this: (Thailand/16681/1984, Concentration 49.5 uM, Number of replicates 2.0, Standard deviation 0.43340110085934463 %) 13.9%; (Thailand/16681/1984, Concentration 99.01 uM, Number of replicates 2.0, Standard deviation 0.8668022017186893 %) 27.6%; (Thailand/16681/1984, Concentration 198.0 uM, Number of replicates 2.0, Standard deviation 1.1631532151634014 %) 43.9%.
For `CNC(=O)c1ccccc1NS(=O)(=O)c1ccc(Oc2ccccc2Cl)cc1`, the inhibition is 0.494% (Thailand/16681/1984, Concentration 49.5 uM, Number of replicates 2.0, Standard deviation 0.8338499147497574 %); -2.05% (Thailand/16681/1984, Concentration 99.01 uM, Number of replicates 2.0, Standard deviation 3.066215993073902 %); -6.31% (Thailand/16681/1984, Concentration 198.0 uM, Number of replicates 2.0, Standard deviation 2.7475277663160753 %).
Take `O=C(c1cc(Cl)ccc1NS(=O)(=O)c1ccc(Oc2ccccc2Cl)cc1)N1CCC[C@H](O)C1`: the inhibition turned out to be 22.2% (Thailand/16681/1984, Concentration 49.5 uM, Number of replicates 2.0, Standard deviation 1.2236693461292836 %); 86.9% (Thailand/16681/1984, Concentration 99.01 uM, Number of replicates 2.0, Standard deviation 0.043163767671764885 %); 96.8% (Thailand/16681/1984, Concentration 198.0 uM, Number of replicates 2.0, Standard deviation 0.0596286869236367 %).
`CNC(=O)c1cc(Cl)ccc1NS(=O)(=O)c1ccc(F)c(C(=O)N2CCCC2)c1`: the inhibition by setting is: (Thailand/16681/1984, Concentration 49.5 uM, Number of replicates 2.0, Standard deviation 0.7714528805703116 %) -4.6%; (Thailand/16681/1984, Concentration 99.01 uM, Number of replicates 2.0, Standard deviation 1.6986403894371052 %) -2.1%; (Thailand/16681/1984, Concentration 198.0 uM, Number of replicates 2.0, Standard deviation 1.4542094148600992 %) 1.16%.
As to `NC(=O)c1ccccc1NS(=O)(=O)c1ccc(Oc2ccccc2Cl)cc1`, the inhibition (Thailand/16681/1984, Concentration 49.5 uM, Number of replicates 2.0, Standard deviation 0.6673279112123895 %) turned out to be 5.67%; the inhibition (Thailand/16681/1984, Concentration 99.01 uM, Number of replicates 2.0, Standard deviation 2.0636931261780913 %) is 38.8%; the inhibition (Thailand/16681/1984, Concentration 198.0 uM, Number of replicates 2.0, Standard deviation 0.3870011295715193 %) was determined as 81.3%.
As for `CNC(=O)c1cc(Cl)ccc1NS(=O)(=O)c1cccc(S(N)(=O)=O)c1`, the inhibition worked out at 1.73% (Thailand/16681/1984, Concentration 49.5 uM, Number of replicates 2.0, Standard deviation 0.4003966624337367 %); 3.26% (Thailand/16681/1984, Concentration 99.01 uM, Number of replicates 2.0, Standard deviation 1.0615056375609497 %); 5.28% (Thailand/16681/1984, Concentration 198.0 uM, Number of replicates 2.0, Standard deviation 0.04640199433655389 %).
Consider `Cc1nc(C2CCN(C(=O)c3ccn([C@H]4CCCNC4)n3)CC2)n[nH]1`, for which the inhibition reads like this: (Thailand/16681/1984, Concentration 49.5 uM, Number of replicates 2.0, Standard deviation 0.8219326667939915 %) -4.42%; (Thailand/16681/1984, Concentration 99.01 uM, Number of replicates 2.0, Standard deviation 0.15240671313806178 %) -3.84%; (Thailand/16681/1984, Concentration 198.0 uM, Number of replicates 2.0, Standard deviation 2.223365450237249 %) -4.59%.
Consider `O=Cc1ccc(N2CCC(C(=O)NCCc3cccc(Br)c3)CC2)cc1`, for which the inhibition under setting [1] is 11.8%.
As to `O=Cc1ccc(N2CCC(C(=O)N3CC4C[C@H]5CC3C[C@H](C4)C5)CC2)cc1`, the inhibition under setting [1] was 14.5%.
In the case of `O=Cc1ccc(N2CCC(C(=O)Nc3ccccc3OCC(F)(F)F)CC2)cc1`, the inhibition under setting [1] amounted to 13.4%.
For the molecule `Cn1cc(CNC(=O)c2ccccc2[C@@H]2CCCCN2)cn1`, the inhibition (Thailand/16681/1984, Concentration 49.5 uM, Number of replicates 2.0, Standard deviation 1.3250088302691205 %) is -2.36%; the inhibition (Thailand/16681/1984, Concentration 99.01 uM, Number of replicates 2.0, Standard deviation 0.6184423716804828 %) was -1.37%; the inhibition (Thailand/16681/1984, Concentration 198.0 uM, Number of replicates 2.0, Standard deviation 0.12536703369097324 %) was -0.243%.
`Cc1cn(-c2cc(NC(=O)C3CCN(c4ccc(C=O)cc4)CC3)cc(C(F)(F)F)c2)cn1`: the inhibition under setting [1] was 12.1%.
With `O=Cc1ccc(N2CCC(C(=O)N3CCC(c4nc5ccccc5s4)CC3)CC2)cc1`, under setting [1], the inhibition was found to be 14.3%.
`Cn1cc(CNC(=O)c2ccccc2CN)cn1`: the inhibition is, setting by setting: (Thailand/16681/1984, Concentration 49.5 uM, Number of replicates 2.0, Standard deviation 4.704758964680012 %) -1.53%; (Thailand/16681/1984, Concentration 99.01 uM, Number of replicates 2.0, Standard deviation 3.3738585950449482 %) -6.84%; (Thailand/16681/1984, Concentration 198.0 uM, Number of replicates 2.0, Standard deviation 1.4794083306984744 %) -5.39%.
Take `c1cnc2c(CN3CCC(c4c[nH]c5cccnc45)CC3)c[nH]c2c1`: the inhibition is, setting by setting: (Thailand/16681/1984, Concentration 49.5 uM, Number of replicates 2.0, Standard deviation 2.401783006640112 %) -4.14%; (Thailand/16681/1984, Concentration 99.01 uM, Number of replicates 2.0, Standard deviation 2.691377880268528 %) -3.47%; (Thailand/16681/1984, Concentration 198.0 uM, Number of replicates 2.0, Standard deviation 2.989922552884535 %) -1.51%.
Consider `O=Cc1ccc(N2CCC(C(=O)N[C@@H](Cc3ccccc3)c3ccccc3)CC2)cc1`, for which, under setting [1], the inhibition stood at 4.84%.
As for `O=Cc1ccc(N2CCC(C(=O)NC[C@H]3COc4ccccc4O3)CC2)cc1`, under setting [1], the inhibition worked out at 15.5%.
On the same count and under the same terms, with `C#CCN(Cc1ccccc1Cl)C(=O)C1CCN(c2ccc(C=O)cc2)CC1` the figure was 14.7%.
With `CNC(=O)c1cncnc1NS(=O)(=O)c1ccc(Oc2ccccc2Cl)cc1`, the inhibition turned out to be 5.46% (Thailand/16681/1984, Concentration 49.5 uM, Number of replicates 2.0, Standard deviation 1.0127526920144583 %); 5.75% (Thailand/16681/1984, Concentration 99.01 uM, Number of replicates 2.0, Standard deviation 1.3865274661736828 %); 3.56% (Thailand/16681/1984, Concentration 198.0 uM, Number of replicates 2.0, Standard deviation 1.0625889801550739 %).
For the molecule `CNC(=O)c1cc(C#N)ccc1NS(=O)(=O)c1ccc(Oc2ccccc2Cl)cc1`, the inhibition was 49.4% (Thailand/16681/1984, Concentration 49.5 uM, Number of replicates 2.0, Standard deviation 0.4271842721165937 %); 88.8% (Thailand/16681/1984, Concentration 99.01 uM, Number of replicates 2.0, Standard deviation 0.14972718509713318 %); 94% (Thailand/16681/1984, Concentration 198.0 uM, Number of replicates 2.0, Standard deviation 0.1152868035427591 %).
For the molecule `CNC(=O)c1cc(Cl)ncc1NS(=O)(=O)c1ccc(Oc2ccccc2Cl)cc1`, the inhibition was -0.629% (Thailand/16681/1984, Concentration 49.5 uM, Number of replicates 2.0, Standard deviation 0.003826975991637689 %); -0.288% (Thailand/16681/1984, Concentration 99.01 uM, Number of replicates 2.0, Standard deviation 0.08610681229787821 %); 12.6% (Thailand/16681/1984, Concentration 198.0 uM, Number of replicates 2.0, Standard deviation 0.5032468582115982 %).
Take `CCc1ccc(NS(=O)(=O)c2ccc(Oc3ccccc3Cl)cc2)c(C(=O)NC)c1`: the inhibition was 20.1% (Thailand/16681/1984, Concentration 49.5 uM, Number of replicates 2.0, Standard deviation 2.280534278494396 %); 35.5% (Thailand/16681/1984, Concentration 99.01 uM, Number of replicates 2.0, Standard deviation 1.9533776277108892 %); 57.1% (Thailand/16681/1984, Concentration 198.0 uM, Number of replicates 2.0, Standard deviation 2.0141203401343657 %).
Turning to `CNC(=O)c1cc(Cl)ccc1NS(=O)(=O)c1ccc(C(=O)N2CCOCC2)cc1`, the inhibition runs as follows: (Thailand/16681/1984, Concentration 49.5 uM, Number of replicates 2.0, Standard deviation 0.9242131636205312 %) 0.016%; (Thailand/16681/1984, Concentration 99.01 uM, Number of replicates 2.0, Standard deviation 0.5448647637736805 %) 0.743%; (Thailand/16681/1984, Concentration 198.0 uM, Number of replicates 2.0, Standard deviation 0.08706358790592401 %) 3.74%.
For `CNC(=O)c1cc(Br)cnc1NS(=O)(=O)c1ccc(Oc2ccccc2Cl)cc1`, the inhibition (Thailand/16681/1984, Concentration 49.5 uM, Number of replicates 2.0, Standard deviation 0.1523274770628613 %) was 20.5%; the inhibition (Thailand/16681/1984, Concentration 99.01 uM, Number of replicates 2.0, Standard deviation 0.08785965758059779 %) was determined as 73.9%; the inhibition (Thailand/16681/1984, Concentration 198.0 uM, Number of replicates 2.0, Standard deviation 0.12988512316778045 %) is 87.2%.
As for `CNC(=O)c1nc(Cl)ccc1NS(=O)(=O)c1ccc(Oc2ccccc2Cl)cc1`, the inhibition by setting is: (Thailand/16681/1984, Concentration 49.5 uM, Number of replicates 2.0, Standard deviation 0.5855266102241418 %) 6.34%; (Thailand/16681/1984, Concentration 99.01 uM, Number of replicates 2.0, Standard deviation 0.14494638377684543 %) 6.62%; (Thailand/16681/1984, Concentration 198.0 uM, Number of replicates 2.0, Standard deviation 0.056926230997118174 %) 4.4%.
Turning to `C[C@H]1COCCN1C(=O)c1cc(Cl)ccc1NS(=O)(=O)c1ccc(Oc2ccccc2Cl)cc1`, the inhibition by setting is: (Thailand/16681/1984, Concentration 49.5 uM, Number of replicates 2.0, Standard deviation 1.11087224122176 %) 42.6%; (Thailand/16681/1984, Concentration 99.01 uM, Number of replicates 2.0, Standard deviation 0.41977451897359047 %) 79.8%; (Thailand/16681/1984, Concentration 198.0 uM, Number of replicates 2.0, Standard deviation 0.050716482924917095 %) 92.9%.

One may read the inhibition as the drop in the measured response relative to a control, in per cent.
